From PubChem
Mac1 fbg inh – blocks human CD11b/CD18 adhesion to fibrinogen | K562 CD11b/CD18 adhesion to fibrinogen, ATPlite luminescence; Mn2+ added to activate the integrin | inhibition, % at 10 µM | hit rate 0.54% among 93,000 | AID 1497;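 active means primary inhibition of 50% or more at 10 µM, then 40% or more on retest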
CYP2C19 inhib – inhibitors of human CYP2C19. CYP2C19 Supersomes, luciferin-H EGE luminescence, 30 min. hit rate 21% among 96,000. P33261. AID 778. inhibition, % at 5 µM;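 active means CYP2C19 inhibition above a set limit at 5 µM in the primary screen, cut at about 50% in these data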;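 further: plate controls were negative control wells for no effect and 2.5 mM tranylcypromine positive control for full effect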
CYP2C19 activ – increases human CYP2C19 enzyme activity | activation factor at 5 µM | recombinant CYP2C19, luciferin-H EGE luminescence; hits give high values; 0 = fully inhibited enzyme, 1 = untreated enzyme | 96,000 tested, under 10 active | AID 1025;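 active means activation factor of at least 2 at 5 µM in the primary screen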;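 further: 0 = wells with 2.5 mM tranylcypromine and 1 = vehicle-only wells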
CYP2C9 activ – CYP2C9 (human) activation | hit rate 1.4% among 96,000 | P11712 | AID 1024 | recombinant CYP2C9, luciferin-H conversion, luminescence; hits give high values; factor 1 = untreated enzyme, 0 = blocked | activation factor at 5 µM;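 active means activation factor of 2 or more for CYP2C9 at a 5 µM dose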;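 further: 0 = sulfaphenazole-blocked wells and 1 = vehicle-only wells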
Target sequence (P11712 whole entry, looked up): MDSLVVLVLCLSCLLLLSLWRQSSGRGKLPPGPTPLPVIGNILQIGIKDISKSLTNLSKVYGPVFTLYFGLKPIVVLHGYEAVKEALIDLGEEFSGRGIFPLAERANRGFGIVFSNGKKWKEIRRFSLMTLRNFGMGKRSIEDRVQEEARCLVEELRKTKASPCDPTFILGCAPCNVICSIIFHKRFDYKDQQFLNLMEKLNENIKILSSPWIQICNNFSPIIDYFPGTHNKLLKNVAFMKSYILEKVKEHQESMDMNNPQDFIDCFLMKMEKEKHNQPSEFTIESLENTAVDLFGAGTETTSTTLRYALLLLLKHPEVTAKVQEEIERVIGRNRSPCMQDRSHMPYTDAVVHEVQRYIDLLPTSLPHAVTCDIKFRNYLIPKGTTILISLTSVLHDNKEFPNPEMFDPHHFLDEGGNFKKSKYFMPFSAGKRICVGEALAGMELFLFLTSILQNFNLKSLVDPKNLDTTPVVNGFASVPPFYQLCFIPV
CYP2C9 inhib – blocks human cytochrome P450 2C9 | CYP2C9 Supersomes, luciferin-H conversion, luminescence | P11712 | hit rate 20% among 96,000 | AID 777 | inhibition, % at 5 µM;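 active means blocking of liver enzyme CYP2C9 beyond about 50% at 5 µM, limit read from the data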
CD11b adhes enh – CD11b/CD18-fibrinogen binding enhancement; P05107+P11215; hit rate 0.07% among 93,000; activation, % at 10 µM; K562 CD11b/CD18 adhesion to fibrinogen, ATPlite luminescence;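 active means 10 µM primary screen giving 50% or more activity, confirmed by 40% or more on retest at that dose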
An asterisk follows results filed as active; / = not tested or not shown. These entries were drawn from the full list.

SMILES	Mac1 fbg inh	CYP2C19 inhib	CYP2C19 activ	CYP2C9 activ	CYP2C9 inhib	CD11b adhes enh
CCOC(=O)c1c(NC(=O)c2noc3c2CCCC3)sc(C)c1C	-2	-2	1	0.9	7	0
COc1ccc(C(=O)NCC(=O)OCC(=O)c2ccc3c(c2)OCCO3)cc1	27	0	1	1	0	0
CCOC(=O)C1=C(C)N=C2SC(C(=O)OC)=CC(=O)N2C1c1ccc(F)cc1 (stereo unspecified)	-4	50*	0.5	0.8	18	1
CC(=O)N(NC(=O)c1ccc(C)cc1)C1CC(=O)N(c2ccccc2Cl)C1=O (stereo unspecified)	-8	/	/	/	/	2
COC(=O)CSc1[nH]c(=O)cc(C)c1C#N	14	-11	1.1	1	2	-5
Cc1cc(NC(=O)c2cc3n(n2)C(C(F)(F)F)CC(c2ccc(Cl)c(Cl)c2)N3)no1 (stereo unspecified)	7	-11	1.1	0.9	15	2
COc1ccc(Nc2nc3ccccc3n3nnnc23)cc1	-1	3	1	0.9	15	-3
O=C(Nc1nc(-c2cc3ccccc3oc2=O)cs1)c1ccco1	-6	-10	1.1	0.9	10	3
CCOC(=O)c1[nH]c2c(c1C)C(=O)CC(c1ccc(OCC)c(OC)c1)C2 (stereo unspecified)	-3	76*	0.2	0.1	90*	7
COc1ccc(N2CCN(C(c3cccc(OC)c3OC)c3nnnn3C3CCCC3)CC2)cc1 (stereo unspecified)	-46	80*	0.2	0.3	73*	8
CCC(C)(C)C(=O)Nc1ccc(OC)cc1[N+](=O)[O-]	/	28	0.7	0.9	9	/
CCc1cccc(C)c1NC(=O)C1C2CCC(O2)C1C(=O)O (stereo unspecified)	-7	0	1	1.1	-14	0
O=C(CCc1ccccc1)Nc1ccccc1[N+](=O)[O-]	-2	/	/	/	/	-1
Cc1c(-n2cc(C(=O)c3ccccc3O)cc(C#N)c2=O)c(=O)n(-c2ccccc2)n1C	-20	4	1	0.9	7	1
CCn1c(C)cc2c(c1=O)C(c1ccccc1)C(C(=O)OC)=C(N)O2 (stereo unspecified)	-3	21	0.8	1.1	-8	3
O=c1c(=O)n(O)c2ccccc2n1O	-2	-14	1.1	1.1	-14	-6
Cc1ccc(C(=O)NCc2ccc3c(c2)OCO3)cc1S(=O)(=O)N1CCCCC1	/	51*	0.5	0.2	81*	/
O=C(c1ccc(CNS(=O)(=O)c2ccccc2)cc1)N1CCN(Cc2ccccc2)CC1	19	41	0.6	0.5	46	2
COC(=O)c1ccc(C(=O)OC)c(NS(C)(=O)=O)c1	-10	14	0.9	1	-1	-2
CC1=C(C(=O)Nc2ccc(Cl)cc2)C2(CCCCC2)C(C(N)=O)C(=S)N1 (stereo unspecified)	1	/	/	/	/	6
CC(=O)Nc1ccc2c(c1)nc(CCN1CCN(C)CC1)n2C	-4	-10	1.1	1.1	-12	-2
CCCc1cc(=O)[nH]c(SCC(=O)C(C)(C)C)n1	-26	28	0.7	0.8	24	-4
CCCS(=O)(=O)N1CCCC(C(=O)NCCc2ccc(OC)c(OC)c2)C1 (stereo unspecified)	1	7	0.9	0.9	10	-2
Cn1c(SCC(=O)NCc2ccco2)nnc1-c1c[nH]c2ccccc12	-11	52*	0.5	0.6	38	-2
Cc1ccc(-n2nnnc2SCc2ccccn2)cc1C	7	57*	0.4	1	1	2
SMILES	Mac1 fbg inh	CYP2C19 inhib	CYP2C19 activ	CYP2C9 activ	CYP2C9 inhib	CD11b adhes enh
Clc1ccc(-c2csc3ncnc(NCCN4CCOCC4)c23)cc1	-35	24	0.8	0.8	23	4
O=C1CC(c2ccc3c(c2)OCO3)C2=C(CCCC2=O)N1 (stereo unspecified)	-12	14	0.9	0.5	52*	1
CCOC(=O)Cc1csc(NC(=O)c2ccc(C)o2)n1	-24	73*	0.3	0.3	72*	-2
CCOC(=O)C1=C(CSc2n[nH]c(N)n2)NC(=O)NC1C (stereo unspecified)	-6	4	1	0.9	10	-1
C/C(=N\Nc1ccc([N+](=O)[O-])cc1)c1cccc(N)c1	/	90*	0.1	0.6	40	/
C=CCn1c(SC(C)CC)nc(O)cc1=O (stereo unspecified)	-36	98*	0	0.7	26	0
Cc1ccc2c(c1)c1c(n2CC(O)CNC(C)(C)C)CCCC1 (stereo unspecified)	-8	28	0.7	1	-1	-2
COC(=O)c1c(NC(=O)C2CC=CCC2C(=O)O)sc(C)c1C (stereo unspecified)	-20	21	0.8	0.3	71*	-1
CCOC(=O)c1sc(=NC(=O)c2ccc(S(=O)(=O)N3CC(C)OC(C)C3)cc2)n(C)c1C (stereo unspecified)	-9	7	0.9	1	2	0
COc1ccc(Nc2nnc(-c3ccc(N4CCOCC4)c([N+](=O)[O-])c3)c3ccccc23)cc1	/	17	0.8	0.5	53*	/
COc1ccc(CCNC(=O)Cn2cnc3c(cnn3-c3ccccc3Cl)c2=O)cc1OC	-18	14	0.9	1	4	-2
COc1ccccc1OCC(=O)Nc1cccc(N(C)S(C)(=O)=O)c1	-9	83*	0.2	0.5	47	1
O=C(CSc1nnnn1C1CCCCC1)N1c2ccccc2Sc2ccccc21	17	3	1	0.6	43	-1
C=CCn1c(CCNC(=O)c2cccs2)nnc1SCC(=O)c1ccc(Cl)cc1	6	78*	0.2	0.2	79*	4
O=C(N/N=C/c1ccc2ccccc2c1)c1ccc(COc2ccc3c(c2)CCC3)o1	/	48	0.5	0.5	48	/
CCOc1ccc2cc(C#N)c(SCC(=O)N3CCC(C)CC3)nc2c1	-4	22	0.8	0.4	63*	8
COC(C)(C)[C@]12CC(O)(c3ccccc3)ON1[C@H]1CCCCC1N2O (stereo partly specified)	-7	30	0.7	1.2	-19	0
CSc1ccc(-c2nnn(Cc3ccccn3)n2)cc1	4	67*	0.3	0.7	26	-6
CCOc1ccc2nc(NC(=O)CSc3nc(SC)ns3)sc2c1	/	-9	1.1	1	4	/
CC(=O)C(C)Oc1ccc2c3c(c(=O)oc2c1C)CCCC3 (stereo unspecified)	8	58*	0.4	0.5	46	-5
O=C(C1CCN(S(=O)(=O)N2CCOCC2)CC1)N1CCOCC1	-10	-9	1.1	1	-4	2
Cc1ccccc1CS(=O)(=O)CCC(=O)N1CCN(c2ccc(N3CCOCC3)nn2)CC1	-41	-8	1.1	1.1	-10	10
COc1ccccc1N(Cc1cc2cccc(C)c2[nH]c1=O)C(=O)C(C)C	-16	20	0.8	0.6	38	-4
CCCCn1c(N)c(C(=S)NC(=O)CC(C)(C)C)c(=O)n(C)c1=O	4	/	/	/	/	6
CN(C)CCCN(CCCNC(=O)/C=N/O)Cc1ccccc1	11	/	/	/	/	3
COC(=O)c1ccc(NC(=O)CN(c2ccc(OC)cc2)S(C)(=O)=O)cc1	-1	15	0.8	0.3	67*	6
